# Experimental data published in PubChem BioAssay AID488890 (Southern Research Specialized Biocontainment Screening …, 2010).
# Among all 320,000 compounds or so, about 1,300 (0.41%) were called active. Another 3% or so got no clear call; they are omitted. How the calls were made is not given here. A selection follows. Entries with a potency or affinity are not part of this list.
# Assay: growth inhibition of non-replicating M. tuberculosis (AID 488890);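 further: plate controls were DMSO cells for no effect and high antibiotic wells for full effect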
# Details: Mycobacterium tuberculosis non-replicating, at 25 µM, stronger effect = higher value
row,Structure (SMILES),inhibition [%]
1,c1cnc2c(OCc3cn4cccnc4n3)cccc2c1,24.9
2,CCC(C(=O)NCc1ccco1)N(C(=O)CNS(=O)(=O)c1ccccc1)C1CCCCC1 (stereo unspecified),18.4
3,COc1ccc(-n2c(SCC(=O)O)nnc2-c2ccc(NC(=O)c3ccccc3)cc2)cc1,9.48
4,CCOc1ccc(-c2nnc(-c3ccc(OC)cc3)o2)cc1,53.7
5,CC(=O)CSc1nnc(Cc2ccc([N+](=O)[O-])cc2)o1,70.9
6,CCCc1nnc(-c2cc(OC)c(OC)c(OC)c2)o1,7.1
7,COc1ccc(-c2nnc(SCC#N)o2)cc1,65.7
8,Cc1nnc(SCc2ccc([N+](=O)[O-])cc2)o1,16.4
9,COc1ccc(-c2nnc(SCc3cc(C)cc(C)c3)o2)cc1,42.9
10,COc1ccc(-c2ccc(-c3nnc(Cc4ccc(OC)c(OC)c4)o3)cc2)cc1,15.8
11,COc1ccc(NCc2nnc(-c3ccccc3)o2)cc1,69.4
12,Cn1c(=O)c(=O)n(C)c2cc(S(=O)(=O)N3CCOCC3)ccc21,-6.34
13,COC(=O)c1cc(S(=O)(=O)NCc2ccccc2Cl)c[nH]1,-3.81
14,Cc1ccc2c(c1)N(S(=O)(=O)c1ccc(CN3C(=O)c4cccnc4C3=O)cc1)CCO2,15.3
15,Cn1c(SCc2cccnc2)nc2cccnc21,-20.7
16,CC/C(=N\N=C1\SC(C)C(=O)N1Cc1ccco1)c1ccccc1 (stereo unspecified),32
17,COc1ccccc1CNC(=O)c1cnn2c(C(F)F)cc(C)nc12,24.9
18,COc1ccccc1N1CCN(S(=O)(=O)CCNC(=O)C2CC2)CC1,-6.08
19,COc1ccc(-c2cc(C(F)F)n3ncc(C(=O)Nc4cnn(Cc5ccccc5)c4)c3n2)cc1,-6.39
20,O=[N+]([O-])c1ccc(Cc2nnc(-c3ccccc3Cl)o2)cc1,34.9
21,Fc1ccc(-c2nnc(Cc3nnc(-c4ccc(F)cc4)o3)o2)cc1,-8.26
22,Clc1ccccc1OCc1nnc(-c2ccccc2Br)o1,29.1
23,Cc1cccc(NCc2ccccc2O)c1C,12.1

row,Structure (SMILES),inhibition [%]
1,COc1ccc(OC)c(NCc2nnc(-c3ccccc3)o2)c1,77
2,c1ccc(CN2CCN(Cc3nnc(-c4ccccc4)o3)CC2)cc1,30.8
3,O=[N+]([O-])c1ccc(Cc2nnc(-c3ccc(F)cc3)o2)cc1,72.1
4,c1ccc(OCc2nnc(-c3ccccc3)o2)cc1,62.3
5,O=C(Nc1nn(Cc2ccc(Cl)cc2)cc1Br)c1ccc(COc2ccccc2Cl)o1,44.8
6,CCc1cc(CC)c(/C=N/NC(N)=O)c(CC)c1,6.49
7,COc1ccc(-n2cnc3sc4c(c3c2=O)CCCC4)cc1,26
8,CC(C)c1nnc(NC(=O)CN2C(=O)c3ccccc3C2=O)s1,-1.11
9,Cc1ccc(-n2ncc(C(=O)N3CCN(C(=O)c4ccco4)CC3)c2C2CCN(C(=O)OC(C)(C)C)CC2)cc1C,-1.31
10,O=C(C1CCC1)N1CCc2cc(S(=O)(=O)NCCCN3CCCCC3)ccc21,-2.13
11,CCOC(=O)c1c(NC(=O)Nc2ccc(F)cc2)sc2c1CCN(C)C2,0.96
12,C=CCn1c(O)c(C(CC)=NCCc2c[nH]c3ccccc23)c(=O)[nH]c1=O,18.7
13,O=[N+]([O-])c1cccc(-c2nnc(C3CC3)o2)c1,8.89
14,Clc1ccc(-c2nnc(C3CC3)o2)cc1,63
15,COc1cc(NC(=O)c2ccc(Cl)cc2)c(Cl)cc1NC(=O)c1cccnc1,-8.85
16,Cc1ccccc1CN1CCC(C(=O)Nc2ccc(Oc3cccnc3)cc2)CC1,30.1
17,COc1cccc(O)c1CN1CCC(C(=O)Nc2ccc(Oc3cccnc3)cc2)CC1,19.3
18,CC1Cc2ccccc2N1C(=O)CO/N=C/c1ccccc1OC(F)F (stereo unspecified),-12.1
19,C=CCn1c(O)c(N=NC(=O)C(O)c2ccccc2)c2ccccc21 (stereo unspecified),15.4
20,CC(OC(=O)c1snc(C(=O)NC2CCCCC2)c1N)C(=O)NC(C)(C)C (stereo unspecified),48.2
21,CCOC(=O)c1snc(C(=O)NC2CCCCC2)c1N,64.4
22,CC(C)(C)NC(=O)CN(C(=O)c1snc(C(=O)NC2CCCCC2)c1N)c1ccc(F)cc1,-3.77
23,CC(OC(=O)c1snc(C(=O)NC2CCCCC2)c1N)C(=O)NC1CCCCC1 (stereo unspecified),-11.8

row,Structure (SMILES),inhibition [%]
1,C/C(=N\NC(=O)C(C)Nc1cccc(Cl)c1)c1ccc([N+](=O)[O-])cc1 (stereo unspecified),6.72
2,Cc1ccc2oc(=O)c3cnn(CC(=O)NCCC(C)C)c3c2c1,-1
3,COCCN1C(=O)N[C@@H](c2ccccc2)[C@@H](C(=O)OC)[C@H]1C,-23.2
4,CC(C)NC(=O)C(c1ccc(F)cc1)N(C(=O)CCC(=O)Nc1ccccn1)C1CCCCC1 (stereo unspecified),-1.84
5,O=C1Nc2ccccc2C1Cc1ccccc1 (stereo unspecified),24.6
6,FC(F)(F)c1cc(CO[C@@H]2CCCN[C@@H]2c2ccccc2)cc(C(F)(F)F)c1,63.4
7,CCOc1ccc(Br)cc1/C=N/NC(=O)c1ccncc1,73.7
8,COc1ccc(NC(=O)COC(=O)CCCc2c[nH]c3ccccc23)cc1OC,16.1
9,CS(=O)(=O)c1ccc(Cl)c(NC(=O)COC(=O)CCc2c[nH]c3ccccc23)c1,74.8
10,Cc1ccc(NC(=O)COC(=O)Cc2c[nH]c3ccccc23)cc1C,35.7
11,COc1ccc(C(=O)NCCc2c[nH]c3ccccc23)cc1,25.8
12,Cc1cccc(NC(=O)COC(=O)Cc2c[nH]c3ccccc23)c1C,6.74
13,CS(=O)(=O)c1ccc(Cl)c(NC(=O)COC(=O)Cc2c[nH]c3ccccc23)c1,-10
14,O=C(COC(=O)Cc1c[nH]c2ccccc12)Nc1cccc2ccccc12,2.45
15,COc1ccc(CNC(=O)CCc2c[nH]c3ccccc23)cc1,-7.3
16,CCc1ccccc1N(C(=O)c1snc(C(N)=O)c1N)C(C(=O)NCC1CCCO1)c1ccc(C)o1 (stereo unspecified),37.2
17,C[C@H]1COC(=O)[C@H](Cc2ccc(F)cc2)C/C=C\C[C@H](CC(=O)NCCO)C(=O)N1,6.21
18,CCCCN(C(=O)C1CCC1)c1c(N)n(CCC)c(=O)[nH]c1=O,-13.3
19,COc1cc(OC)c(C2=NOC(C(=O)NCc3cccnc3)C2)cc1Cl (stereo unspecified),2.26
20,COc1ccc(NC(=O)c2coc3ccccc23)cc1OC,48.1
21,C[C@H](OC(=O)N1CCN(C(c2ccccc2)c2ccccc2)CC1)[C@@H]1O[C@@]2(C)CCC[C@H]1O2,3.49
22,COCCN1C(=O)c2ccccc2C(C(=O)N2CCN(c3ccccc3)CC2)C1c1ccc(F)cc1 (stereo unspecified),30
23,NS(=O)(=O)c1cccc(NC(=O)COC(=O)CCCc2c[nH]c3ccccc23)c1,7.86

row,Structure (SMILES),inhibition [%]
1,O=C(COC(=O)c1c[nH]c2ccccc12)Nc1ccc([N+](=O)[O-])cc1,-4.96
2,Cc1ccc(NC(=O)CCc2c[nH]c3ccccc23)nc1,65.6
3,COc1cccc(NC(=O)COC(=O)CCCc2c[nH]c3ccccc23)c1,58.5
4,CC(=O)Nc1ccc(NC(=O)COC(=O)CCCc2c[nH]c3ccccc23)cc1,13.7
5,Cc1ccnc(NC(=O)CCCc2c[nH]c3ccccc23)c1,11.4
6,COc1ccc2cc(C3CC(c4cccs4)=NN3C(C)=O)c(Cl)nc2c1 (stereo unspecified),-4.81
7,CCCc1nc2c(=O)[nH]c3ccccc3c2o1,-9.47
8,CCCCc1nc2c(=O)[nH]c3ccccc3c2o1,-16.6
9,CNCc1ccccc1Sc1cccc(O)c1,-3.89
10,CNCc1ccccc1Sc1ccc(O)c(O)c1,33.3
11,CC(=O)NCCOc1ccc2oc3ccccc3c2c1,5.68
12,CC(=O)Nc1ccc(NC(=O)COc2ccc(-c3ccc(C#N)cc3)cc2)cc1,-7.55
13,O=C(O)COc1ccc2oc3ccccc3c2c1,3.49
14,COc1ccc(CCNC(=O)COc2ccc(-c3ccc(C#N)cc3)cc2)cc1,72.4
15,CC(C)N(Cc1ccccc1)C(=O)CC(=O)N(Cc1ccccc1)C(C)C,6.28
16,CCc1ccc(-c2cc(C)no2)cc1S(=O)(=O)Nc1cc(C)ccn1,-1.42
17,CCOC(=O)N1CCN(C(=O)CN(C)S(=O)(=O)c2ccc(Cl)cc2)CC1,-17.1
18,CSCCC(NC(=O)c1ccco1)C(=O)NC1CCCCCC1 (stereo unspecified),-8.42
19,Cc1cc(Nc2nc3ccccc3nc2Cl)n(-c2ccccc2)n1,8.46
20,CC(C)(C)NC(=S)NCc1ccco1,-18.9
21,CC(C)(O)C(=O)NNC(=S)NCc1ccco1,-2.82
22,COc1ccc(/C=N/NC(=O)c2cccs2)c2ccccc12,76.3
23,CCOC(=O)CCCNC(=O)COC(=O)c1ccc(O)cc1,-2.65

row,Structure (SMILES),inhibition [%]
1,CCOC(=O)CCCNC(=O)COC(=O)c1cc(C)cc(C)c1,-5.81
2,COc1ccc(S(=O)(=O)NCC2CCCN(Cc3ccc(C)o3)C2)cc1 (stereo unspecified),8.61
3,COc1ccc(C(=O)N2CCN(CCNC(=O)C(=O)Nc3ccc(F)cc3)CC2)cc1OC,-5.42
4,CC(C)NCC(=O)C12CC3CC(CC(C3)C1)C2,-12.5
5,COc1ccc(C(=O)COC(=O)CCc2nc3ccccc3[nH]c2=O)cc1Br,5.73
6,COC1CCCN(C(=O)c2ccc3oc(Cc4ccc(Cl)cc4)nc3c2)C1 (stereo unspecified),23.6
7,CCN(CC)c1ccc(CNCc2cccs2)cc1,6.27
8,COc1cccc2cc(C(=O)NC(C)c3ccccc3)c(=O)oc12 (stereo unspecified),26.4
9,Cc1cc(C)cc(OCC(=O)NNC(=O)c2cc3ccccc3o2)c1,-4.01
10,CC(NC(=O)c1cc(Br)ccc1Br)c1ccccc1 (stereo unspecified),-17.5
11,CC(NC(=O)c1cc(Br)ccc1Cl)c1ccccc1 (stereo unspecified),0.91
12,O=C(COc1ccccc1)NNC(=O)c1cc2ccccc2oc1=O,10.5
13,CC(=O)OCCNC(=O)c1cc2ccccc2oc1=O,-10.9
14,COc1ccc2oc(=O)c(C(=O)NC(C)c3ccccc3)cc2c1 (stereo unspecified),16.5
15,Cc1ccc(C(C)NC(=O)c2ccco2)cc1C (stereo unspecified),71.1
16,Cc1ccccc1CS(=O)(=O)CCC(=O)NCCCN1CCOCC1,-2.86
17,CCN(CC)CCNC(=O)c1ccc(NC(=O)c2cc(-c3ccco3)nc3ccccc23)cc1,4.2
18,O=C(CCc1ccccc1)Nc1cc(NC(=O)CCc2ccccc2)cc(C(=O)O)c1,-12.7
19,COc1ccc(C(=O)Nc2ccccc2NC(=O)c2ccc(OC)cc2)cc1,-3.72
